Assay [1] concerns zebrafish Peroxisome Proliferator-activated Receptor gamma (PPARg), gene 557037. As to the kind of experiment: ATG_zfPPARg_XSP1: Attagene TRANS-FACTORIAL Multi-Species (XSP1) HepG2 Assay for zebrafish Peroxisome Proliferator-activated Receptor gamma (PPARg) (AID 2283801). A digest of the protocol:
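HepG2 cells transiently transfected with GAL4-UAS reporter units including a zebrafish PPARg–GAL4 chimera, dosed 24 h with 3 nM 6-alpha-fluorotestosterone present. Reporter mRNA quantified by RT-PCR, FAM labelling, HpaI digestion and capillary electrophoresis; induction versus DMSO.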

For assay [2], the target named is mouse Peroxisome Proliferator-activated Receptor gamma (PPARg), Pparg (gene 19016) (UniProt P37238). As to the kind of experiment: ATG_mPPARg_XSP1: Attagene TRANS-FACTORIAL Multi-Species (XSP1) HepG2 Assay for mouse Peroxisome Proliferator-activated Receptor gamma (PPARg) (AID 2283802). A digest of the protocol: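 HepG2 cells transiently transfected with GAL4-UAS reporter units driven by mouse PPARg–GAL4 chimera; 3 nM 6-alpha-fluorotestosterone present. After 24 h dosing, reporter mRNA quantified by RT-PCR, fluorescent labelling and capillary electrophoresis; gain of signal versus DMSO.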
Chain of mouse Peroxisome Proliferator-activated Receptor gamma (PPARg), Pparg (gene 19016) (P37238 whole entry, looked up, the tested form may be a part): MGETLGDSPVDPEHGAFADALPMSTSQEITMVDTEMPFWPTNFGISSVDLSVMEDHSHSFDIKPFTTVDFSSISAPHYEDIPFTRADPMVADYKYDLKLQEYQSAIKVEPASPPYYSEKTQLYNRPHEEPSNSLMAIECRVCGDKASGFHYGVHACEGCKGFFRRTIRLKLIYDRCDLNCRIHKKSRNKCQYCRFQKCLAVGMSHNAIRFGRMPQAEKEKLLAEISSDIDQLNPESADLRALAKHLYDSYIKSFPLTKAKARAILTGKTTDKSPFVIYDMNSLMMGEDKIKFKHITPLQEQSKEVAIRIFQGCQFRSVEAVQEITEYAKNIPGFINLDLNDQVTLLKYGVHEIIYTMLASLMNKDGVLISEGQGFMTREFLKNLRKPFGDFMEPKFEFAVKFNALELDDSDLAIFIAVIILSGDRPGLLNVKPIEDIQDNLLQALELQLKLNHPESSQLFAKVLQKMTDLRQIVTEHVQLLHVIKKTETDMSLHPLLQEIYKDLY

In assay [3] the target is Nuclear receptor subfamily 1 group I member 2 (Mus musculus) (UniProt O54915). As to the kind of experiment: ATG_mPXR_XSP1: Attagene TRANS-FACTORIAL Multi-Species (XSP1) HepG2 Assay for mouse Pregnane X Receptor (PXR) (AID 2283803). A digest of the protocol:
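Transiently transfected HepG2 cells expressing a receptor-Gal4 chimera drive a GAL4-UAS reporter; 3 nM 6-alpha-fluorotestosterone included. Reporter mRNA read 24 h post-dose by RT-PCR and capillary electrophoresis; gain of signal relative to DMSO.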

The target of assay [4] is frog Thyroid hormone Receptor alpha (TRa), thra-a (gene 397942) (UniProt P15204). As to the kind of experiment: ATG_frTRa_XSP1: Attagene TRANS-FACTORIAL Multi-Species (XSP1) HepG2 Assay for frog Thyroid hormone Receptor alpha (TRa) (AID 2283804). A digest of the protocol:
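HepG2 cells transiently transfected with frog TRa-GAL4 chimeric reporter units, dosed 24 hr with 3 nM 6-alpha-fluorotestosterone present; reporter mRNA quantified by RT-PCR, fluorescent labelling and capillary electrophoresis, gain of signal versus DMSO.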

In assay [5] the target is human Thyroid hormone Receptor alpha (TRa), THRA (gene 7067) (UniProt P10827). As to the kind of experiment: ATG_hTRa_XSP1: Attagene TRANS-FACTORIAL Multi-Species (XSP1) HepG2 Assay for human Thyroid hormone Receptor alpha (TRa) (AID 2283805). A digest of the protocol: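 HepG2 cells transiently transfected with GAL4-UAS reporter units expressing chimeric NR-Gal4 proteins, dosed 24 hours with 3 nM 6-alpha-fluorotestosterone present. Reporter mRNA measured by RT-PCR and capillary electrophoresis; gain of signal fitted versus DMSO.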
Chain of human Thyroid hormone Receptor alpha (TRa), THRA (gene 7067) (P10827 whole entry, looked up, the tested form may be a part): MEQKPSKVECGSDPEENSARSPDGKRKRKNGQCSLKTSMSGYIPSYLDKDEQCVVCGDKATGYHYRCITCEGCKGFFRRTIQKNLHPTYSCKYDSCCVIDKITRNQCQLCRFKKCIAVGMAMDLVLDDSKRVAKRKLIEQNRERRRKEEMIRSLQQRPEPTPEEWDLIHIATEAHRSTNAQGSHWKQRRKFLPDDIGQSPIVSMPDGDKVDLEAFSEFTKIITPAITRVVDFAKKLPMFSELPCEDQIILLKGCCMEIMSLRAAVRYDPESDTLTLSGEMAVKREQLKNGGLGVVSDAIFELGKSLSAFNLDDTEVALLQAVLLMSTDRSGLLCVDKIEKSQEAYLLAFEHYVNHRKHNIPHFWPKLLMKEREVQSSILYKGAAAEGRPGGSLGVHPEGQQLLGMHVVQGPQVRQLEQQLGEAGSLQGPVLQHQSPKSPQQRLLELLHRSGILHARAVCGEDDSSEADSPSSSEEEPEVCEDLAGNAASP

The subject of assay [6] is turtle Thyroid Hormone Receptor, alpha (TRa), gene 101949057. As to the kind of experiment: ATG_trTRa_XSP1: Attagene TRANS-FACTORIAL Multi-Species (XSP1) HepG2 Assay for turtle Thyroid Hormone Receptor, alpha (TRa) (AID 2283806). A digest of the protocol:
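HepG2 cells transiently transfected with GAL4-UAS reporter units and chimeric receptor-Gal4 constructs, with 3 nM 6-alpha-fluorotestosterone present. Reporter mRNA was quantified 24 h after dosing by RT-PCR, 6-FAM labelling and capillary electrophoresis; gain of signal versus DMSO.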

For assay [7], the target named is zebrafish Thyroid Hormone Receptor alpha (TRa), thraa (gene 30670) (UniProt Q98867). As to the kind of experiment: ATG_zfTRa_XSP1: Attagene TRANS-FACTORIAL Multi-Species (XSP1) HepG2 Assay for zebrafish Thyroid Hormone Receptor alpha (TRa) (AID 2283807). A digest of the protocol: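 HepG2 cells transiently transfected with GAL4-UAS reporter units including a zebrafish TRa–Gal4 chimera, dosed 24 h with 3 nM 6-alpha-fluorotestosterone present. Reporter mRNA quantified by RT-PCR and capillary electrophoresis; gain versus DMSO.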
Chain of zebrafish Thyroid Hormone Receptor alpha (TRa), thraa (gene 30670) (Q98867 whole entry, looked up, the tested form may be a part): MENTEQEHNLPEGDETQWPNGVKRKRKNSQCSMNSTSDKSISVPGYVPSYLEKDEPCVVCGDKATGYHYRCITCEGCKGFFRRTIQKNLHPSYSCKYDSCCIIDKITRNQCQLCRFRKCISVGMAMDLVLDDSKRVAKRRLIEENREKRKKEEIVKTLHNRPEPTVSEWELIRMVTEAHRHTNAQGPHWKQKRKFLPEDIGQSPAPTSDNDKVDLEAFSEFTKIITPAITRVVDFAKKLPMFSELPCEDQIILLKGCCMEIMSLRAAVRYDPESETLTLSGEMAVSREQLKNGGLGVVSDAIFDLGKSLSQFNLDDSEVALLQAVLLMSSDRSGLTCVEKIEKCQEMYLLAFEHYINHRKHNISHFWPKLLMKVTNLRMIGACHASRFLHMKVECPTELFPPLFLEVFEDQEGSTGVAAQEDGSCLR

The target in assay [8] is human Thyroid hormone Receptor beta (TRb), THRB (gene 7068) (UniProt P10828). As to the kind of experiment: ATG_hTRb_XSP1: Attagene TRANS-FACTORIAL Multi-Species (XSP1) HepG2 Assay for human Thyroid hormone Receptor beta (TRb) (AID 2283808). A digest of the protocol: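 HepG2 cells transiently transfected with reporter units driving GAL4-UAS reporters for chimeric NR-Gal4 proteins; 24 h chemical exposure with 3 nM 6-alpha-fluorotestosterone present. Reporter mRNA quantified by RT-PCR and capillary electrophoresis, gain of signal versus DMSO.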
Chain of human Thyroid hormone Receptor beta (TRb), THRB (gene 7068) (P10828 whole entry, looked up, the tested form may be a part): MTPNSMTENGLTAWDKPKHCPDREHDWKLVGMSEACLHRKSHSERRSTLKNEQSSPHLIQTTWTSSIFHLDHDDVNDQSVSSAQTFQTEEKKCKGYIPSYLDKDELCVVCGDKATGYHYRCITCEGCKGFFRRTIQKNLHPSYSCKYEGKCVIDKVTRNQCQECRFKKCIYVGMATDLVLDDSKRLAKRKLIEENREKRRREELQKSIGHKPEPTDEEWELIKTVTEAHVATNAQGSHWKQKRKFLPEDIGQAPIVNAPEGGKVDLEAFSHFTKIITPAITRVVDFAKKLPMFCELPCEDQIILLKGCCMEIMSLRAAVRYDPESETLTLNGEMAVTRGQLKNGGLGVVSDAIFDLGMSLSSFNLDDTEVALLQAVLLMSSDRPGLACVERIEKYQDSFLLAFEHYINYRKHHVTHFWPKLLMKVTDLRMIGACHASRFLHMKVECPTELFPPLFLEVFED

The target of assay [9] is zebrafish Thyroid Hormone Receptor beta (TRb), thrb (gene 30607) (UniProt Q9PVE4). As to the kind of experiment: ATG_zfTRb_XSP1: Attagene TRANS-FACTORIAL Multi-Species (XSP1) HepG2 Assay for zebrafish Thyroid Hormone Receptor beta (TRb) (AID 2283809). A digest of the protocol: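 HepG2 cells transiently transfected with multiplexed GAL4-UAS reporter units expressing chimeric zebrafish TRb–Gal4. Dosed 24 h with 3 nM 6-alpha-fluorotestosterone present; reporter mRNA measured by RT-PCR, HpaI digestion and capillary electrophoresis; gain of signal versus DMSO.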
Chain of zebrafish Thyroid Hormone Receptor beta (TRb), thrb (gene 30607) (Q9PVE4 whole entry, looked up, the tested form may be a part): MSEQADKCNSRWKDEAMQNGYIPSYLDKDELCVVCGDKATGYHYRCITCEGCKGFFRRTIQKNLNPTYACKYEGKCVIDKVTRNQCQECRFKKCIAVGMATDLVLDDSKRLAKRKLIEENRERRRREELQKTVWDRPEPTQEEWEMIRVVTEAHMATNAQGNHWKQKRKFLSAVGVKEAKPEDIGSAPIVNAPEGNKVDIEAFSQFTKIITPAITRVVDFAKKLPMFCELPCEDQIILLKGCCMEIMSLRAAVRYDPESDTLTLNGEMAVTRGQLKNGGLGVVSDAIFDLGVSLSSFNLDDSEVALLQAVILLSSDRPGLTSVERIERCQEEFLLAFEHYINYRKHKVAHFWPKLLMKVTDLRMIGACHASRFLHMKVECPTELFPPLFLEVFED

A short description of assay [10]: ATG_XTT_Cytotoxicity_XSP1: Cytotoxicity Assessment in the Attagene TRANS-FACTORIAL Multi-Species (XSP1) HepG2 Assay (AID 2283810). A digest of the protocol:
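XTT viability readout taken at 24 hours post-dosing in HepG2 liver cells co-treated with 3 nM 6-alpha-fluorotestosterone. Signal loss relative to DMSO controls reflects cytotoxicity.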

Assay [11] can be described thus: ATG_M_06_XSP2: Attagene TRANS-FACTORIAL Multi-Species (XSP2) HepG2 Assay for M06 Transcription Factor (Internal Marker) (AID 2283811).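 Also: hits are increases in signal above the DMSO baseline.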 A digest of the protocol:
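HepG2 cells transiently transfected with GAL4-UAS multi-reporter constructs, dosed 24 h with 3 nM 6-alpha-fluorotestosterone plus 1.5 nM norgestrel present to stimulate androgen receptor. Reporter mRNA quantified by RT-PCR, 6-FAM labelling, HpaI digestion and capillary electrophoresis; gain-of-signal fitted versus DMSO baseline.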

Assay [12] relates to turtle Estrogen Receptor (ERa), gene 101933533. As to the kind of experiment: ATG_trERa_XSP2: Attagene TRANS-FACTORIAL Multi-Species (XSP2) HepG2 Assay for turtle Estrogen Receptor (ERa) (AID 2283812).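 Also: human HepG2 liver cells transiently expressing turtle ERa-Gal4 chimeric receptor; actives raise reporter signal above DMSO so AC50 reflects agonist activity.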 A digest of the protocol:
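HepG2 cells transiently transfected with GAL4-UAS reporter units expressing turtle ERa-Gal4 chimera. Reporter mRNA measured after 24 h dosing by RT-PCR, fluorescent labelling and capillary electrophoresis; gain of signal fitted versus DMSO.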

The target in assay [13] is GAL4 Transcription Factor (Internal Marker), GAL4 (gene 855828) (UniProt P04386). As to the kind of experiment: ATG_GAL4_XSP2: Attagene TRANS-FACTORIAL Multi-Species (XSP2) HepG2 Assay for GAL4 Transcription Factor (Internal Marker) (AID 2283814).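 Also: GAL4 reporter mRNA background control in MRTU transfected cells not a receptor target.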 A digest of the protocol: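 HepG2 cells transiently transfected with GAL4-UAS reporter units, stimulated with 3 nM 6-alpha-fluorotestosterone plus 1.5 nM norgestrel, dosed 24 h. Reporter mRNA by RT-PCR/capillary electrophoresis; gain-of-signal fit versus DMSO, background control.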

For assay [14], the target named is chicken Estrogen Receptor (ERa), ESR1 (gene 396099) (UniProt P06212). As to the kind of experiment: ATG_chERa_XSP2: Attagene TRANS-FACTORIAL Multi-Species (XSP2) HepG2 Assay for chicken Estrogen Receptor (ERa) (AID 2283817).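 Also: actives raise reporter signal above DMSO so AC50 reflects ER activation.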 A digest of the protocol: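 HepG2 cells transiently transfected with multiplexed GAL4-UAS reporter units expressing chimeric chicken ERa-Gal4; 24 h compound exposure. Reporter mRNA measured by RT-PCR with 6-FAM labelling, HpaI digestion and capillary electrophoresis; gain-of-signal fitted versus DMSO.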
Chain of chicken Estrogen Receptor (ERa), ESR1 (gene 396099) (P06212 whole entry, looked up, the tested form may be a part): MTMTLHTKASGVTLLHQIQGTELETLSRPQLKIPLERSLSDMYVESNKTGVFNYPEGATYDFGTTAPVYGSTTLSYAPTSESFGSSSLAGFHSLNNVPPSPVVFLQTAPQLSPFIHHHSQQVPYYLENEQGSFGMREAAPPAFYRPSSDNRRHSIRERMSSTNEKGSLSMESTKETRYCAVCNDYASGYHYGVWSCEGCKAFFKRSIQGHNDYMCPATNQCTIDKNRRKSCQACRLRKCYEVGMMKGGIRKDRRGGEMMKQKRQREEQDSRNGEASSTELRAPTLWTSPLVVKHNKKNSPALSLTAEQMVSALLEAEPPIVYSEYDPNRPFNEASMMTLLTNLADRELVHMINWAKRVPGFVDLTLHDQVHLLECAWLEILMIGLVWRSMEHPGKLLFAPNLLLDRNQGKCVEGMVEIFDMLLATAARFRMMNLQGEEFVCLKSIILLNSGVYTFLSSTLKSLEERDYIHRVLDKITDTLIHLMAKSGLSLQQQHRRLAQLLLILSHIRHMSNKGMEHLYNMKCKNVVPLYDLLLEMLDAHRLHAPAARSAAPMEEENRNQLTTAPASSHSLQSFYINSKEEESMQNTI

The test system of assay [15] is zebrafish Estrogen Receptor (ER2a), gene 317734. As to the kind of experiment: ATG_zfER2a_XSP2: Attagene TRANS-FACTORIAL Multi-Species (XSP2) HepG2 Assay for zebrafish Estrogen Receptor (ER2a) (AID 2283818).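 Also: hits raise reporter mRNA so AC50 reflects activation of zebrafish ER2a.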 A digest of the protocol:
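HepG2 cells transiently transfected with GAL4-UAS reporter units and chimeric zebrafish ER2a-Gal4, exposed 24 h; medium contains 3 nM 6-alpha-fluorotestosterone and 1.5 nM norgestrel. Reporter mRNA quantified by RT-PCR, HpaI digestion, capillary electrophoresis; gain versus DMSO.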

The subject of assay [16] is frog Estrogen Receptor (ER), gene 398734. As to the kind of experiment: ATG_frER1_XSP2: Attagene TRANS-FACTORIAL Multi-Species (XSP2) HepG2 Assay for frog Estrogen Receptor (ER) (AID 2283821).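 Also: hits raise reporter mRNA above DMSO baseline so potency means agonist or activator.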 A digest of the protocol:
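HepG2, transient MRTU transfection, chimeric NR-GAL4/UAS reporters; 24 h compound exposure, 24-well. Readout: reporter mRNA via RT-PCR + capillary electrophoresis, fluorescence. Positive fit vs DMSO baseline.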

For assay [17], the target named is Estrogen receptor beta (Homo sapiens) (UniProt Q92731). As to the kind of experiment: ATG_hERb_XSP2: Attagene TRANS-FACTORIAL Multi-Species (XSP2) HepG2 Assay for human Estrogen Receptor (ERb) (AID 2283813).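 Also: actives raise reporter mRNA above DMSO so AC50 reflects agonist induction.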 A digest of the protocol:
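HepG2 cells transiently transfected with GAL4-UAS reporter units and chimeric human ERb-Gal4, 24 h exposure. Reporter mRNA quantified by RT-PCR with FAM labelling, HpaI digestion and capillary electrophoresis; gain of signal versus DMSO.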

For assay [18], the target named is zebrafish Estrogen Receptor (ER1), esr1 (gene 259252) (UniProt P57717). As to the kind of experiment: ATG_zfER1_XSP2: Attagene TRANS-FACTORIAL Multi-Species (XSP2) HepG2 Assay for zebrafish Estrogen Receptor (ER1) (AID 2283816). A digest of the protocol: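 HepG2 cells transiently transfected with a GAL4-UAS reporter and a chimeric zebrafish ER1-Gal4 construct, dosed 24 h. Reporter mRNA quantified by RT-PCR, labelling, HpaI digestion and capillary electrophoresis, relative to DMSO.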
Chain of zebrafish Estrogen Receptor (ER1), esr1 (gene 259252) (P57717 whole entry, looked up, the tested form may be a part): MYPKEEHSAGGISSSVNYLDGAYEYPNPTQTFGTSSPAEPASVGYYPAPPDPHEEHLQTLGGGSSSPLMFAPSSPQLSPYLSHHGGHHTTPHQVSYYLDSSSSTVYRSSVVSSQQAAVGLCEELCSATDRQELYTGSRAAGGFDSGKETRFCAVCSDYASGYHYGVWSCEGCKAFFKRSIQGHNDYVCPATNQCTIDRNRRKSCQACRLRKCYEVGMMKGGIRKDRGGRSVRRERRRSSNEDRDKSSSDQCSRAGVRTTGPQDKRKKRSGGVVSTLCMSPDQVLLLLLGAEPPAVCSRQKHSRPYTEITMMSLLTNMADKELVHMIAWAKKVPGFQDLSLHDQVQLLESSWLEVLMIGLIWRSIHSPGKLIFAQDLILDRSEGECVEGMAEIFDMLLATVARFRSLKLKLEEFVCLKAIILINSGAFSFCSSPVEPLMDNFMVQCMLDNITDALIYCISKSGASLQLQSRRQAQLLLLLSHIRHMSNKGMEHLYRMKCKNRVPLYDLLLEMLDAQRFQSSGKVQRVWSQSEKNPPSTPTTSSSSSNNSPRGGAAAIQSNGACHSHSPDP

In assay [19] the test system is chicken Androgen Receptor (AR), gene 422165. As to the kind of experiment: ATG_chAR_XSP2: Attagene TRANS-FACTORIAL Multi-Species (XSP2) HepG2 Assay for chicken Androgen Receptor (AR) (AID 2283819).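 Also: hits raise reporter mRNA above DMSO so potency is for activation.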 A digest of the protocol:
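HepG2 cells transiently transfected with chicken AR–GAL4 chimeric reporter constructs, stimulated with 3 nM 6-alpha-fluorotestosterone plus 1.5 nM norgestrel, dosed 24 h. Reporter mRNA quantified by RT-PCR and capillary electrophoresis; gain of signal fitted versus DMSO.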

Each structure is given as a SMILES string. Several values for one entry are separate records, joined by “and”; a condition that tells them apart may be missing. Equal values may be shown once. Inconclusive results are not listed. More than one record can exist for a structure, and the calls need not agree. Activity calls are given as the source filed them. The calls were made as follows: active = hit-call score of the fitted dose curve at least 0.9, where 1 is the maximum; inconclusive = response in the unintended direction; inactive = score below 0.9.

Chain of Estrogen receptor beta (Homo sapiens) (Q92731 whole entry, looked up, the tested form may be a part): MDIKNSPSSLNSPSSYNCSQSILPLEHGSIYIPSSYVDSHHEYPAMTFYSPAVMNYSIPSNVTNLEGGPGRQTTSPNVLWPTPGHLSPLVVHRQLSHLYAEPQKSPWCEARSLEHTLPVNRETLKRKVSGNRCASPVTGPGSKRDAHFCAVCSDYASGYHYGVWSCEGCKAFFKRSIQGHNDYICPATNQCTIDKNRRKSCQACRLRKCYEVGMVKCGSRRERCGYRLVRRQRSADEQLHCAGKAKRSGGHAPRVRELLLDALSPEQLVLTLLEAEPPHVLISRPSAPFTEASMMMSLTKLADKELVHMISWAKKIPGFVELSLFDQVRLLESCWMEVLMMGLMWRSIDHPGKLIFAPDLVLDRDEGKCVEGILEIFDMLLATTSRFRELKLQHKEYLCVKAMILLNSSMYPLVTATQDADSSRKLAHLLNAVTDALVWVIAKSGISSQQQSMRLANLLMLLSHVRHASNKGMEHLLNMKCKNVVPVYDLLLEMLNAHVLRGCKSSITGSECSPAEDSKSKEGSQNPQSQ
Chain of Nuclear receptor subfamily 1 group I member 2 (Mus musculus) (O54915 whole entry, looked up, the tested form may be a part): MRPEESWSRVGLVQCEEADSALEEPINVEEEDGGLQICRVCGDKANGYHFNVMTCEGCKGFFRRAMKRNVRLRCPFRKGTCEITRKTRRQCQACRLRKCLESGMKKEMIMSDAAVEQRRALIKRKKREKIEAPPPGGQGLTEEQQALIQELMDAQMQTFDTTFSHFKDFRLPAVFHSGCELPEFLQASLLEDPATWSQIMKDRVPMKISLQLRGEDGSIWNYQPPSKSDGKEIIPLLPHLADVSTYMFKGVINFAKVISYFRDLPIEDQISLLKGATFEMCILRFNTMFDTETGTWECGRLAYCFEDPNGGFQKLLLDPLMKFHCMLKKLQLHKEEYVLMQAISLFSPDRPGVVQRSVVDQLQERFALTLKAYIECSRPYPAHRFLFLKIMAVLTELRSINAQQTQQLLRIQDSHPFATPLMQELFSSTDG
Chain of frog Thyroid hormone Receptor alpha (TRa), thra-a (gene 397942) (P15204 whole entry, looked up, the tested form may be a part): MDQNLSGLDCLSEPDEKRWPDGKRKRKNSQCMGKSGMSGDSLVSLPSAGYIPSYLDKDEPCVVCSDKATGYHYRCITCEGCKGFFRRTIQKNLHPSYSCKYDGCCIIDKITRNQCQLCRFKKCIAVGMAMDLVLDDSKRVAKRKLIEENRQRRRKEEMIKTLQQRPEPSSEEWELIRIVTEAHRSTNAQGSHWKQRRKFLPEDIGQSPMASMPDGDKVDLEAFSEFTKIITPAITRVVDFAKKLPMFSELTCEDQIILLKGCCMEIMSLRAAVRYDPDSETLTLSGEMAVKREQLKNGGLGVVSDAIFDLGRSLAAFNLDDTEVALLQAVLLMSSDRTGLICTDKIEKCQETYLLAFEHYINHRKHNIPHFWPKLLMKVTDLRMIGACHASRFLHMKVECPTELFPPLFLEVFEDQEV

`Oc1cc(Cl)ccc1Oc1ccc(Cl)cc1Cl`: the compound was classed as inactive in assay [1], in assay [4], in assay [8], in assay [9], in assay [11] and in assay [12]. Moreover, the call in assay [16] was inactive. Besides, the AC50 (commonly the midpoint of the concentration-response curve, whichever way the signal moves) was 11.1 µM (active) in [2]; 14.4 µM (active) in assay [3]; 7.06 µM (active) in assay [5]; 11.1 µM (active) in assay [6]; 14 µM (active) in [7]; 100 µM (active) in [10]. Moreover, the AC50 in [13] was 15.8 µM (active); in assay [14], 7.48 µM (active); in [15] it was 14.1 µM (active).

Consider `CC(C)(C)C(O)/C(=C\c1ccc(Cl)cc1Cl)n1cncn1` (stereo not drawn), for which the call in assay [11], in assay [12], in [17], in assay [18], in [14] and in assay [15] was inactive. In addition, in assay [16], the compound was called inactive. The AC50 in assay [17] was 8.38 µM (active); in [14], 16 µM (active).

On to `Oc1ccc(Cl)cc1Cc1ccccc1`, for which the compound was called inactive in assay [1], in assay [3], in assay [4], in assay [5], in assay [6] and in assay [7]. For the same compound, the compound was classed as inactive in assay [8], in assay [9], in assay [10], in [11], in assay [12] and in [17]. The outcome in [13], in [14] and in [15] was inactive. The AC50 in assay [2] was 10.1 µM (active).

For the compound `COP(=S)(OC)Oc1ccc(SC)c(C)c1`, the call in assay [1], in assay [5], in assay [6], in [7], in assay [8] and in assay [9] was inactive. Also, the outcome in assay [10], in assay [11], in [17], in assay [13] and in assay [18] was inactive. Moreover, the AC50 is 41.5 µM (active) in assay [2]; 8.91 µM (active) in [3]; 5.17 µM (active) in [12]; 27.5 µM (active) in assay [14]; 27.8 µM (active) in assay [15]; 27.3 µM (active) in assay [16].

As for `COP(=S)(OC)Oc1ccc([N+](=O)[O-])cc1`, the concentration at half-maximal activity (AC50) in [12] is 29.6 µM (active) and 23.1 µM (active); in [17], 26.8 µM (active); in [14], 27.7 µM (active) and 20.6 µM (active); in [15] it was 26.7 µM (active). Also, the compound was classed as inactive in [17], in assay [13], in assay [18], in [15] and in assay [16].

Turning to `O=S(=O)(O)C(F)(F)C(F)(F)C(F)(F)C(F)(F)C(F)(F)C(F)(F)C(F)(F)C(F)(F)F`, the AC50 is 73.1 µM (active) in [2], 57.9 µM (active) in assay [3], 140 µM (active) in [7] and 154 µM (active) in [10]. In addition, the compound was classed as inactive in assay [9], in [11], in [12], in assay [14], in assay [15] and in assay [19]. Moreover, the result in assay [16] was inactive.

(Values after PubChem BioAssay (EPA / NIEHS).)
